SMILES strings stand for the structures. Screen size: about 1,200 compounds; about 210 (18%) were called active. The list is a sample of the results. Values without a mark were called inactive. Cut-off read from the data, not from the text of the source: active = inhibition above about 30%; inactive = the rest.

By inhibition is commonly meant the change of the read-out against control, counted positive when it falls.

The nature of the experiment: fluorescence readout artefact check – biochemical, HTRF, uHTS, artefact control for SUMOylation inhibitor project, confirmation (AID 2069). Particulars: HTRF interference counterscreen, at 35 µM, hits give high values. Background: TR-FRET usually uses a lanthanide donor and a delayed reading to cut background.
`Oc1ccc(Br)cc1CNc1cccc2cccnc12`: the inhibition is -17.6%.

Take `COc1ccc(NC(=O)CN2C(=O)S/C(=C/c3cccn3-c3ccc(C(=O)O)cc3)C2=O)cc1`: the inhibition is 8%.

For the molecule `COc1cc(/C=C2/C(=O)N(c3ccc([N+](=O)[O-])cc3)N=C2N2CCOCC2)ccc1O`, the inhibition is -19.4%.

`CC(C)N1C(=O)CC(Nc2cccc3cccc(N)c23)C1=O` (stereo unspecified): the inhibition was -13.8%.

As to `O=C(CCCN1C(=O)/C(=C/c2ccco2)SC1=S)Nc1ccccc1C(=O)O`, the inhibition is 1.8%.

Turning to `Nc1c(C(=O)NCc2ccco2)c2nc3ccccc3nc2n1CCc1ccccc1`, the inhibition was 11%.

Regarding `Cc1sc2nc3ccc(NCc4ccco4)nn3c(=O)c2c1C`, the inhibition was 44.4% (active).

Regarding `Cc1nn(-c2ccccc2)c2sc(C(=O)NNC(=O)COc3ccccc3)cc12`, the inhibition is 10.2%.

As for `O=C(O)CCCN1C(=O)/C(=C/C=C/c2ccco2)SC1=S`, the inhibition was 11.7%.

In the case of `COc1ccc(C2C(C(C)=O)=C(O)C(=O)N2C)c(OC)c1` (stereo unspecified), the inhibition is -3.35%.

In the case of `CCOC(=O)N1CCN(C2=C(NS(=O)(=O)c3ccc(C)cc3)C(=O)c3ccccc3C2=O)CC1`, the inhibition was -12.7%.

In the case of `CCCN(C(=O)c1cc2c(s1)CCC2)c1c(N)n(Cc2ccccc2)c(=O)[nH]c1=O`, the inhibition is -3.9%.

As to `CCN(CC)S(=O)(=O)c1cc(C)ccc1SC`, the inhibition was -1.75%.

Take `CCc1c(C)c2cc(Cl)c(O)c(CN(C)C)c2oc1=O`: the inhibition was 37.2% (active).

Turning to `Cc1ccc(S(=O)(=O)C(C#N)c2nc3ccccc3nc2N2CCCC2)cc1C` (stereo unspecified), the inhibition is -3.55%.

Turning to `S=C(Nc1cccc(Cl)c1)Nc1ccc2cn[nH]c2c1`, the inhibition was 2.35%.

Regarding `N#C/C(=C/c1ccc(-c2cc(C(=O)O)cc(C(=O)O)c2)o1)c1nc2ccccc2s1`, the inhibition is 13.9%.

Take `Cc1ccc(C(=O)NC2(O)C(=O)c3ccccc3C2=O)cc1C`: the inhibition is 29.6%.

Regarding `CCOC(=O)c1c(-c2ccccc2)oc2ccc(OC(C)C(=O)O)cc12` (stereo unspecified), the inhibition was 58.6% (active).

As for `O=C1N/C(=N/N=C/c2ccccc2O)SC1Cc1ccc(F)cc1` (stereo unspecified), the inhibition was 64% (active).

As to `CC1CCN(CCCn2c(=S)[nH]c3ccc(N4CCOCC4)cc3c2=O)CC1`, the inhibition was 52.3% (active).

On to `COc1ccc(/C=N/N=C2/CC(C)(C)Cc3n[nH]c(=O)cc32)cc1`, for which the inhibition is 0.85%.

Take `Cc1ccoc1C(=O)NCCCNC(=O)c1occc1C`: the inhibition is 0.95%.

Regarding `O=C1NC(=Nc2ccc3ccccc3c2)S/C1=C/c1ccco1`, the inhibition was 9.5%.

Take `COc1ccc(/C=C/c2nnc(NC(=O)CSc3ccc(C)cc3)s2)cc1`: the inhibition was 9.65%.

In the case of `S=c1[nH]nc(-c2cccnc2)n1/N=C/C=C/c1ccco1`, the inhibition was -1.7%.

`COc1cc(C)c2c(c1C=O)Oc1c(c(C)c(O)c3c1C(O)OC3=O)OC2=O` (stereo unspecified): the inhibition was 12.4%.

Consider `O=[N+]([O-])c1cc(C=Nc2cccc3c(O)cccc23)ccc1Cl`, for which the inhibition was -17.1%.

In the case of `COc1ccc(N2C(=O)[C@@H]3[C@H](C2=O)[C@H]2c4ccccc4C=CN2[C@@H]3C(C)=O)cc1`, the inhibition was 9.4%.

Take `CCOc1ccc(NC(=O)c2ccc(NC(=O)c3ccc(CN4CCOCC4)cc3)cc2)cc1`: the inhibition is 5.55%.

As to `CC(NC(=O)OC(C)(C)C)C(=O)Oc1ccc2ccc(=O)oc2c1` (stereo unspecified), the inhibition is 25.8%.

`O=C(CC1Nc2cccc3cccc(c23)NC1=O)Nc1ccccc1` (stereo unspecified): the inhibition is -22.9%.

As to `CCOC(=O)c1c(C)oc2c1C(=O)c1ccccc1C2=O`, the inhibition was 1.65%.

Regarding `CCOC(=O)c1c2ccc(OCC(=O)NN)cc2n2ccccc12`, the inhibition was 29.6%.

For the molecule `NC(=O)N/N=C/c1ccc2cccc(OCc3ccccc3)c2n1`, the inhibition is 68.3% (active).

`CCC(=O)OCCNc1cc(Sc2nc3ccccc3s2)c2nonc2c1[N+](=O)[O-]`: the inhibition is 1.05%.

With `O=c1[nH]c(Nc2ccccc2)cc2ccccc12`, the inhibition was 41% (active).

For `COc1cc(/C=N/NC(=O)c2cc(-c3ccco3)nc3ccccc23)cc(OC)c1O`, the inhibition was -5.6%.

For the molecule `Fc1cccc(-n2c(-c3cccs3)nc3nc4ccccc4nc32)c1`, the inhibition was 30.1% (active).

As to `O=C(/C=C/c1cccs1)Nc1scc(-c2ccccc2)c1C(=O)O`, the inhibition was 26.6%.

Consider `S=C(Nc1ccc2nsnc2c1)N1CCCCCC1`, for which the inhibition was 6.8%.

Consider `c1coc(-c2nnc(-c3ccco3)nn2)c1`, for which the inhibition is 7.95%.

Take `Cc1ccc(NC(=O)CN2C(=O)S/C(=C\c3ccc(-c4cccc(C(=O)O)c4C)o3)C2=O)cc1C`: the inhibition is 26.3%.

In the case of `Cc1cc(C(=O)N/N=C/c2ccc(-c3ccc(C)c(Cl)c3)o2)n[nH]1`, the inhibition was 4.9%.

On to `COc1ccc(-n2c(N)c(C(=O)NCC3CCCO3)c3nc4ccccc4nc32)c(OC)c1` (stereo unspecified), for which the inhibition was 24.9%.

For the molecule `O=C(NC1(O)C(=O)c2ccccc2C1=O)c1ccccc1`, the inhibition was 57.5% (active).

In the case of `O=C(NCCNc1ccc2ccccc2c1)c1cccn2c(=O)c3sccc3nc12`, the inhibition is 5.05%.

As to `O=C(Nc1nccs1)c1cc(-c2ccco2)nc2ccccc12`, the inhibition was 22.2%.

For the molecule `CCc1cc2c(=O)nc3n(c2s1)Cc1ccccc1/C3=C(/O)c1cccc([N+](=O)[O-])c1`, the inhibition was 17%.

On to `COCCn1c(N)c(C(=O)OCc2ccccc2)c2nc3ccccc3nc21`, for which the inhibition is 16%.

On to `CN(Cc1ccco1)C(=O)c1cc2c(s1)-c1ccc(Cl)cc1S(=O)(=O)C2`, for which the inhibition was -9.15%.

In the case of `Oc1ccc(NCc2ccccc2OCc2ccccc2F)cc1`, the inhibition is -9.2%.

As to `Cc1ccc(N/N=C2\CC(=O)c3ccccc32)cc1Cl`, the inhibition was -12%.

As for `Cc1occc1C(=O)N1CCN(c2ccccc2)CC1`, the inhibition is 0.55%.

Consider `COc1cc2c(C#N)c(N3CCCC3)nc(N)c2c(N)n1`, for which the inhibition is 27.4%.

Turning to `CC(C)=CCC1=C(OCC(=O)O)C(=O)c2ccccc2C1=O`, the inhibition is -6.2%.

Take `Cc1ccc(C(=O)c2c3ccc(N)cc3nn2CCC(N)=O)cc1`: the inhibition is 14.2%.

As for `COc1ccc(-c2ccnc3nc(/N=C/N(C)C)nn23)cc1`, the inhibition was 44.7% (active).

For the molecule `O=C(NC(=S)Nc1c(Cl)ccc2nsnc12)c1ccco1`, the inhibition is -7.55%.

In the case of `Cc1cc2n(n1)SC(Nc1cccc3ccccc13)N2` (stereo unspecified), the inhibition was -6.45%.

With `N#C/C(=C\c1ccc(O)c(O)c1)C(=O)Nc1cccc2ncccc12`, the inhibition was 8.1%.

The values are drawn from PubChem BioAssay AID2069 (Sanford-Burnham Center for Chemical Genomics, 2009).
